According to PubChem BioAssay (NCATS):
Results filed as inconclusive are left out. Calls of active or inactive are those of the source. Calls follow the shape of the dose curve; as a rule, active = well fitted curve in the direction sought with a large enough effect; inconclusive = small, poorly fitted or top-dose-only effect, or another doubt; inactive = no such curve, though single readings can be large; an effect the other way counts as inactive or inconclusive.

Experiments:
[1] = P-glycoprotein substrates identified in KB-8-5-11 adenocarcinoma cell line, qHTS therapeutic library screen (AID 1346987); settings: outcome: dose series up to 44.5 µM; also: series mostly up to about 44 µM; nearly all actives have a fitted effect of over 65% in size
Outline: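 Steps: plate 500 KB-8-5-11 cells/well in DMEM + 10% FCS (colchicine removed); pin compounds in dose-response; incubate 72 h, 37 degree C, 5% CO2; add CellTiter-Glo, 5 min; read luminescence.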

[2] = NS1 protein of Zika virus - qHTS assay to identify small molecule inhibitors in human HEK 293 cells (AID 1347053); also: series mostly up to about 46 µM; nearly all actives have a fitted effect of over 55% in size
Outline: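 HEK 293 cells pretreated with compound for 1 h, then infected with ZIKV MR766 (MOI 0.5) for 24 h at 37 C. NS1 detected by TR-FRET with two anti-NS1 antibodies; normalized to uninfected (0%) and infected (100%) wells.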

[3] = qHTS of pediatric cancer cell lines to identify multiple opportunities for drug repurposing: Primary screen for TC32 cells (AID 1347089); also: nearly all actives have a fitted effect of over 60% in size
Outline: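 Measured quantity: luminescence from CellTiter-Glo, reflecting metabolically active TC32 cells following 48 h of compound. Curves came straight from multi-point titrations, with 8 or 11 points in primary and 11 in confirmatory screening.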

[4] = qHTS of pediatric cancer cell lines to identify multiple opportunities for drug repurposing: Primary screen for DAOY cells (AID 1347090); also: series mostly up to about 46 µM; nearly all actives have a fitted effect of over 55% in size
Outline: (§1)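 Viability measured as metabolically active cells via CellTiter-Glo luminescence following 48 hours of compound exposure, 11-point dilutions in confirmatory testing. 500-1,000 cells/well plated 5 hours before dosing; controls were DMSO and 2.3 µM bortezomib.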

[5] = qHTS of pediatric cancer cell lines to identify multiple opportunities for drug repurposing: Primary screen for SJ-GBM2 cells (AID 1347091)
Outline: as §1

[6] = qHTS of pediatric cancer cell lines to identify multiple opportunities for drug repurposing: Primary screen for A673 cells (AID 1347092); also: nearly all actives have a fitted effect of over 45% in size
Outline: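 Cells are plated, rested 5 h, dosed by pintool, incubated 48 h, then lysed with CellTiter-Glo and read by luminescence. DMSO is the neutral control; bortezomib at 2.3 uM final is the positive control.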

[7] = qHTS of pediatric cancer cell lines to identify multiple opportunities for drug repurposing: Primary screen for SK-N-MC cells (AID 1347093); also: series mostly up to about 46 µM
Outline: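 Metabolically active cells were quantified by ATP-dependent luminescence (CellTiter-Glo, 15 min at room temperature) following 48 h treatment. Cells had been plated at 500-1,000 per well and settled for 5 h beforehand.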

[8] = qHTS of pediatric cancer cell lines to identify multiple opportunities for drug repurposing: Primary screen for BT-37 cells (AID 1347094); also: series mostly up to about 57 µM
Outline: (§2)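 Following a 5-hour attachment period, cells at 500-1,000/well received compounds and were cultured for 48 hours. CellTiter-Glo was added and luminescence read to estimate viable, metabolically active cells.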

[9] = qHTS of pediatric cancer cell lines to identify multiple opportunities for drug repurposing: Primary screen for NB-EBc1 cells (AID 1347095)
Outline: as §2

[10] = qHTS of pediatric cancer cell lines to identify multiple opportunities for drug repurposing: Primary screen for U-2 OS cells (AID 1347096); also: nearly all actives have a fitted effect of over 50% in size
Outline: (§3)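 Viability after 48 h compound treatment at 37C, 500-1,000 cells/well, read as ATP luminescence with CellTiter-Glo. Primary screens used 11-point (MIPE, 0.78 nM-46 µM) or 8-point (NPC, 0.59 nM-46 µM) final concentrations; follow-up screens used 11-point dilutions.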

[11] = qHTS of pediatric cancer cell lines to identify multiple opportunities for drug repurposing: Primary screen for Saos-2 cells (AID 1347097); also: nearly all actives have a fitted effect of over 40% in size
Outline: as §2

[12] = qHTS of pediatric cancer cell lines to identify multiple opportunities for drug repurposing: Primary screen for SK-N-SH cells (AID 1347098);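 also: DMSO served as neutral control and bortezomib at 2.3 µM as positive control; nearly all actives have a fitted effect of over 65% in size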
Outline: (§4)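 Cells (500-1,000/well) rested 5 h, then received compounds for 48 h; metabolically active cells were measured by CellTiter-Glo luminescence. Final concentrations spanned up to 46 µM (MIPE, 11-point) or 0.59 nM-46 µM (NPC, 8-point) in primary screens, 11-point in follow-ups.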

[13] = qHTS of pediatric cancer cell lines to identify multiple opportunities for drug repurposing: Primary screen for NB1643 cells (AID 1347099); also: nearly all actives have a fitted effect of over 50% in size
Outline: as §2

[14] = qHTS of pediatric cancer cell lines to identify multiple opportunities for drug repurposing: Primary screen for LAN-5 cells (AID 1347100)
Outline: as §3

[15] = qHTS of pediatric cancer cell lines to identify multiple opportunities for drug repurposing: Primary screen for Rh18 cells (AID 1347102); also: nearly all actives have a fitted effect of over 65% in size
Outline: as §3

[16] = qHTS of pediatric cancer cell lines to identify multiple opportunities for drug repurposing: Primary screen for RD cells (AID 1347104); also: nearly all actives have a fitted effect of over 55% in size
Outline: as §2

[17] = qHTS of pediatric cancer cell lines to identify multiple opportunities for drug repurposing: Primary screen for MG 63 (6-TG R) cells (AID 1347105); also: nearly all actives have a fitted effect of over 50% in size
Outline: as §2

[18] = qHTS of pediatric cancer cell lines to identify multiple opportunities for drug repurposing: Primary screen for BT-12 cells (AID 1347101); also: nearly all actives have a fitted effect of over 25% in size
Outline: as §4

[19] = qHTS of pediatric cancer cell lines to identify multiple opportunities for drug repurposing: Primary screen for OHS-50 cells (AID 1347103); also: nearly all actives have a fitted effect of over 40% in size
Outline: as §4

Measured: Potency

CCCCCOC(=O)Nc1nc(=O)n([C@@H]2O[C@H](C)[C@@H](O)[C@H]2O)cc1F
inactive: [1] | [2] | [3] | [4] | [5] | [6] | [7] | [8] | [9] | [10] | [11] | [12] | [13] | [14] | [15] | [16] | [17]

Cc1ccsc1/C=C/C1=NCCCN1C
inactive: [1] | [2] | [3] | [4] | [5] | [6] | [7] | [8] | [9] | [10] | [11] | [13] | [14] | [18] | [15] | [19] | [16] | [17]

Cc1ccccc1N=Nc1ccc(N=Nc2c(O)ccc3ccccc23)c(C)c1
inactive: [1] | [2] | [3] | [4] | [5] | [6] | [7] | [8] | [9] | [10] | [11] | [12] | [14] | [18] | [15] | [19] | [16] | [17]

C[C@@H]1O[C@@H](OC[C@H]2O[C@@H](Oc3c(-c4ccc(O)c(O)c4)oc4cc(O)cc(O)c4c3=O)[C@H](O)[C@@H](O)[C@@H]2O)[C@H](O)[C@H](O)[C@H]1O
inactive: [1] | [2] | [3] | [4] | [5] | [6] | [7] | [8] | [9] | [10] | [11] | [12] | [13] | [14] | [18] | [16] | [17]

CC(=O)N[C@@H](CC(C)C)C(=O)O
inactive: [1] | [2] | [3] | [4] | [5] | [6] | [7] | [8] | [9] | [10] | [11] | [12] | [14] | [18] | [15] | [19] | [16] | [17]

NNc1nnc(NN)c2ccccc12
inactive: [1] | [2] | [3] | [4] | [5] | [6] | [7] | [8] | [9] | [10] | [11] | [12] | [13] | [14] | [15] | [19] | [16] | [17]

C[N+](C)(C)CC[N+]1(C)Cc2c(Cl)c(Cl)c(Cl)c(Cl)c2C1
inactive: [1] | [2] | [3] | [4] | [5] | [6] | [7] | [8] | [9] | [10] | [11] | [12] | [13] | [14] | [15] | [19] | [16] | [17]

CN1C(C)(C)CCCC1(C)C
inactive: [1] | [2] | [3] | [4] | [5] | [6] | [7] | [8] | [9] | [10] | [11] | [13] | [14] | [18] | [15] | [19] | [16] | [17]

CC(CSC(=O)c1ccccc1)C(=O)N1C[C@@H](Sc2ccccc2)C[C@H]1C(=O)O (some centres not stated)
inactive: [1] | [2] | [3] | [4] | [5] | [6] | [7] | [8] | [9] | [10] | [11] | [12] | [13] | [14] | [18] | [19] | [16] | [17]

COc1cc(C(=O)NCCCCCC(=O)O)cc(OC)c1OC
inactive: [1] | [2] | [3] | [4] | [5] | [6] | [7] | [8] | [9] | [10] | [11] | [12] | [13] | [14] | [18] | [19] | [16] | [17]

COc1ccc(-c2cc(=O)c3c(O)cc(O[C@@H]4O[C@H](CO[C@@H]5O[C@@H](C)[C@H](O)[C@@H](O)[C@H]5O)[C@@H](O)[C@H](O)[C@H]4O)cc3o2)cc1O
inactive: [1] | [2] | [3] | [4] | [5] | [6] | [7] | [8] | [9] | [10] | [11] | [12] | [13] | [14] | [18] | [19] | [16] | [17]

CCCOC(=O)c1ccc(N)cc1
inactive: [1] | [2] | [3] | [4] | [5] | [6] | [7] | [8] | [9] | [10] | [12] | [13] | [14] | [18] | [15] | [19] | [16] | [17]

COc1ccc2cc(CCC(C)=O)ccc2c1
inactive: [1] | [2] | [3] | [4] | [5] | [6] | [7] | [8] | [9] | [10] | [12] | [13] | [14] | [18] | [15] | [16] | [17]

Cc1[nH]c(C)c(Cl)c(=O)c1Cl
inactive: [1] | [2] | [3] | [4] | [5] | [6] | [7] | [8] | [9] | [10] | [11] | [13] | [14] | [18] | [15] | [16] | [17]

Cc1c(C)c2c(c(C)c1OC(=O)c1cccnc1)CC[C@@](C)(CCC[C@H](C)CCC[C@H](C)CCCC(C)C)O2
inactive: [1] | [2] | [3] | [4] | [5] | [6] | [7] | [8] | [9] | [10] | [14] | [18] | [16] | [17]
